The results in this text go back to PubChem BioAssay (NCATS).

Records with an inconclusive call do not appear. Unmarked numbers belong to inactive results. The source made the active and inactive calls. The call rests on the fitted dose curve; in most records, active means well fitted curve in the direction sought with a large enough effect; inconclusive means small, poorly fitted or top-dose-only effect, or another doubt; inactive means no such curve, though single readings can be large; an effect the other way counts as inactive or inconclusive.

In experiment [1] the test system is Zika virus NS2B-NS3 protease (linked construct). The experiment can be described thus: Primary screen NINDS Rhodamine qHTS for Zika virus inhibitors (AID 1347160). Further: nearly all actives have a fitted effect of over 55% in size. Further: potency means the concentration at half of the fitted maximal effect. Put shortly: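 Each compound, titrated, sat 15 min with 25 nM linked protease before 1.5 microM Rhodamine110 substrate went in. Fluorescence gain over the next 15 min, in pH 8.0 Tris with Tween 20, gave Hill-fitted curves.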
On the technique in general: Quantitative high-throughput screening tests each substance at several concentrations.

Experiment [2] can be described thus: OV-SAHO Cancer Cell Toxicity qHTS against the NCATS CANVASS Library (AID 1347348). Further: series mostly up to about 38 µM; nearly all actives have a fitted effect of over 55% in size. The essentials:
(§1)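 ATP content after 72 h treatment, detected by CellTiter-Glo luminescence (15min room-temperature development), reflects cell viability. Wells contained 1000 cells and received compounds at 11 concentrations.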

A short description of experiment [3]: A2780 Cisplatin Sensitive Ovarian Cancer Cell Toxicity qHTS against the NCATS CANVASS Library (AID 1347353). Further: nearly all actives have a fitted effect of over 60% in size. Further: potency means the concentration at half of the fitted maximal effect. Put shortly: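 Quantitative HTS format: eleven compound concentrations applied to pre-seeded cells, 72 h incubation at 37 °C, then ATP detection by luminescence.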
A short description of experiment [4]: UWB1.289-WTBRCA1 Cancer Cell Toxicity qHTS against the NCATS CANVASS Library (AID 1347354). Put shortly: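 Using an ATP-based luminescent reagent after three days of treatment, toxicity is scored across an eleven-concentration range in wells holding 1000 cells each.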
Experiment [5] can be described thus: HEK293 18hr Apoptosis Induction qHTS against the NCATS CANVASS Library (AID 1347357). Further: potency means the concentration at half of the fitted maximal effect. Put shortly:
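HEK293 cells (500/well, DMEM + 10% FBS) treated with an 11-point series for 18 h at 37 degrees C. Caspase-3/7 activity read by Caspase-Glo luminescence after 15 min at room temperature.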

Experiment [6] relates to NAD(P)H diaphorase (Clostridium kluyveri). The experiment can be described thus: Diaphorse counterscreen qHTS: Assay Interference Panel against the NCATS CANVASS Library (AID 1347362). The essentials:
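Clostridium kluyveri diaphorase in PBS + 0.01% Tween-20 preincubated 15 min with compounds. Resazurin and NADH then added for 5 min at room temperature in the dark; resorufin fluorescence read (ex 525, em 598).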
On the technique in general: A counterscreen serves to expose hits that act by an unwanted route or on another target.

Experiment [7] can be described thus: KB-8-5-11 Cancer Cell Toxicity qHTS against the NCATS CANVASS Library (AID 1347364). Further: nearly all actives have a fitted effect of over 75% in size. Further: potency means the concentration at half of the fitted maximal effect. Put shortly: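 Luminescent ATP signal (CellTiter-Glo, 10 min at room temperature) measured cell survival of KB-8-5-11 after 72 hr compound treatment. For confirmation, the cells were also grown with 1uM tariquidar.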
Experiment [8] in a line: SDT Cancer Cell Toxicity qHTS against the NCATS CANVASS Library (AID 1347365). Further: nearly all actives have a fitted effect of over 60% in size. Further: potency means the concentration at half of the fitted maximal effect. The essentials: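 Canine SDT glioma cell toxicity was scored by ATP-dependent luminescence after a 72 hr incubation with an 11-point compound series.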
The nature of experiment [9]: G06 Cancer Cell Toxicity qHTS against the NCATS CANVASS Library (AID 1347368). Further: nearly all actives have a fitted effect of over 60% in size. Further: potency means the concentration at half of the fitted maximal effect. The essentials: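 Quantitative HTS in G06 cells (dog glioma): 72 hr treatment, 11 concentrations, then ATP-based luminescent viability readout; bortezomib 0.1 nM–4.6 uM final as reference.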
Experiment [10] can be described thus: qHTS for ATAD5 Antagonist screened against the NCATS CANVASS Library (AID 1347370). Further: nearly all actives have a fitted effect of over 65% in size. Further: potency means the concentration at half of the fitted maximal effect. Put shortly:
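HEK293T-ATAD5 luc reporter, 2000 cells/well; 5hr attach; cpd + 10 uM 5-FUrd; 16hr 37C, 5% CO2. Readouts: CellTiter-Fluor fluorescence (1hr), then Amplite luciferase luminescence (30min RT).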

The nature of experiment [11]: qHTS for Hypoxia signaling pathway (HIF-1) antagonists against the NCATS CANVASS Library (AID 1347374). Further: nearly all actives have a fitted effect of over 60% in size. Further: potency means the concentration at half of the fitted maximal effect. The essentials: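 Beta-lactamase reporter under HRE control in ME-180 cells; CoCl2 stimulus (60 uM solution as added), compounds 11-pt qHTS, 17 h 37C. CCF4 dye 2 h RT, 460/530 nm emission. CellTiter-Glo viability in same wells.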
A short description of experiment [12]: qHTS for Hypoxia signaling pathway (HIF-1) agonists against the NCATS CANVASS Library (AID 1347375). The essentials: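 An HRE-beta-lactamase ME-180 line is exposed for 17 h to an 11-point compound series, then read by CCF4-AM FRET. Cytotoxicity is measured in parallel in the same wells with CellTiter-Glo, and autofluorescence is checked separately.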
Experiment [13] can be described thus: Cytotoxicity qHTS for assessment of Hepg2 cells membrane integrity screened against the NCATS CANVASS Library (AID 1347387). The essentials:
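Membrane damage in HepG2 monolayers was estimated from released LDH, measured with CytoTox-ONE (ex 560/em 590 nm), after 5 hr treatment across 0.59 nM - 46 uM final.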

Experiment [14] can be described thus: Vero-766 cells viability qHTS against the NCATS CANVASS Library: Counterscreen for Zika virus inhibition assay (AID 1347394). Further: nearly all actives have a fitted effect of over 60% in size. Further: potency means the concentration at half of the fitted maximal effect. The essentials: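 Vero 766 cells (1000/well), without Zika virus, were exposed to compounds for 72 h at 37C. Viability was measured by CellTiter Glo luminescence. Media-only wells served as 100% inhibition.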
Experiment [15] is described as follows: qHTS for inhibitors of Wild type Zika virus screened against the NCATS CANVASS Library (AID 1347396).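 Further: ATP luminescence of surviving cells so rescue from viral cell killing; series mostly up to about 46 µM.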 The essentials: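 Vero 766 (African green monkey) cells, 1000 per well, attached overnight, then compounds were added in an 11-point series before wild-type Zika virus infection. After 72 h at 37C, cell viability was read as CellTiter Glo luminescence.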

Experiment [16] is described as follows: Redox Reaction Profiling qHTS: Assay Interference Panel against the NCATS CANVASS Library (AID 1347401). Further: potency means the concentration at half of the fitted maximal effect. The essentials:
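Fluorescence read-out (525 nm excitation, 598 nm emission) at time zero and after 15 min in the dark tracked resorufin formation. Mix: 5 uM resazurin, 200 uM DTT, HEPES pH 7.3 buffer with NaCl.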

Experiment [17] can be described thus: qHTS for activators of dead-cell proteases activity screened against the NCATS CANVASS Library (AID 1347392).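 Further: luminescence from protease leaking out of membrane-damaged cells cleaving impermeant substrate; rising signal means more cytotoxicity.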 The essentials:
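HepG2, 2000 cells/well, 18 h attach; cpd 11-pt, 5 h 37C 5% CO2; CytoTox-Glo (AAF-aminoluciferin) 15 min RT; luminescence read.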

The nature of experiment [18]: UWB1.289 Cancer Cell Toxicity qHTS against the NCATS CANVASS Library (AID 1347347). The essentials:
as §1

Experiment [19] is described as follows: Panc-1005 Cancer Cell Toxicity qHTS against the NCATS CANVASS Library (AID 1347349). Further: nearly all actives have a fitted effect of over 60% in size. Further: potency means the concentration at half of the fitted maximal effect. Put shortly: as §1
Experiment [20] in a line: qHTS for activators of Nrf2/ARE signaling pathway screened against the NCATS CANVASS Library (AID 1347391). Further: nearly all actives have a fitted effect of over 60% in size. Further: potency means the concentration at half of the fitted maximal effect. Put shortly:
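Activation of Nrf2/ARE was scored in ARE-bla HepG2 cells after 16 h compound exposure using CCF4 beta-lactamase fluorescence ratio readings.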

As to `C/C=C1/CC[C@@H]2c3[nH]c4ccccc4c3CCN2C1`, the Potency entry in experiment [1], in experiment [2], in experiment [3], in experiment [4], in [5] and in experiment [6] was “inactive” in each case. Moreover, the Potency entry in [7], in experiment [8], in experiment [9], in experiment [10], in experiment [11] and in experiment [12] was “inactive” each time. For the same compound, the Potency entry in experiment [14], in experiment [15] and in experiment [16] was “inactive” throughout. Moreover, the outcome in experiment [13] was inactive.

For the compound `C=C(C)CC[C@H](Cc1c(O)cc(O)c2c1O[C@H](c1ccc(O)cc1O)CC2=O)C(=C)C`, the figures for the Potency in [1] and in [14] were 19.6 µM (active) and 23.4 µM (active), respectively. For the same compound, the Potency result in [2], in [4], in experiment [5], in experiment [6], in experiment [7] and in experiment [8] was “inactive” throughout. In addition, the Potency entry in [9], in [10], in [12], in experiment [17], in experiment [15] and in [16] was “inactive” throughout. Moreover, the compound was called inactive in experiment [13].

As for `CN1C(=O)[C@]23SS[C@@]1(C)C(=O)N2[C@H]1Nc2ccccc2[C@]1(c1c[nH]c2ccccc12)[C@@H]3O`, the Potency was 49.3 µM (active) in experiment [1]; 0.747 µM (active) in experiment [18]; 0.668 µM (active) in experiment [19]; 0.132 µM (active) in experiment [3]; 8.33 µM (active) in [5]; 2.35 µM (active) in experiment [7]. The Potency is 0.743 µM (active) in experiment [8]; 0.296 µM (active) in [9]; 4.67 µM (active) in experiment [10]; 0.941 µM (active) in [11]; 1.86 µM (active) in experiment [20]; 6.6 µM (active) in experiment [14]. Besides, the Potency in [16] is 24.1 µM (active). Further, the Potency entry in experiment [12] and in experiment [17] was “inactive” each time. The compound was called inactive in [13].

On to `CCCCCC[C@H](CCCCC[C@@H](O)C(N)=O)OC(=O)[C@@H]1CC=CN1C(=O)c1ccccc1O`, for which the Potency in experiment [18] was 6.66 µM (active). Also, the Potency entry in experiment [19], in experiment [5], in experiment [7], in [10], in [11] and in experiment [12] was “inactive” each time. Further, the Potency result in experiment [20], in [15] and in experiment [16] was “inactive” each time. For the same compound, the compound was called inactive in experiment [13].

`CN1CCc2cc3c(c4c2[C@H]1[C@@H](O)c1ccccc1-4)OCO3`: the Potency was 44 µM (active) in experiment [1]; 16.8 µM (active) in experiment [19]; 18.7 µM (active) in experiment [8]; 11.8 µM (active) in [11]; 20.9 µM (active) in experiment [20]; 7.64 µM (active) in [16]. Moreover, the Potency result in [2], in experiment [4], in experiment [5], in [12], in [17] and in [15] was “inactive” in each case. For the same compound, the call in experiment [13] was inactive.

Take `CN1CC[C@]2(c3cccc4c3N[C@@H]3N(C)CC[C@]43[C@@]34CCN(C)[C@@H]3Nc3ccccc34)c3ccccc3N[C@H]12`: the Potency entry in [1], in experiment [6], in experiment [10], in experiment [12], in [20] and in experiment [15] was “inactive” each time. Further, in [16], the Potency result was “inactive”. The Potency in experiment [18] was 18.8 µM (active); in experiment [19], 16.8 µM (active); in [3], 14.8 µM (active); in experiment [7] it was 16.6 µM (active); in experiment [8], 2.96 µM (active); in [9], 3.72 µM (active). Besides, in [11], the Potency is 14.9 µM (active). The compound was classed as inactive in experiment [13].
